Assay results taken from the supplement of paper PMC13380429.
Values without a mark were called inactive.

System: Vero E6 infected with SARS-CoV-2
Assay: inhibition of SARS-CoV-2 cytopathic effect; higher = more antiviral protection, active = above 15
Settings: 48 h

Row | SMILES | inhibition of SARS-CoV-2 cytopathic effect (1 nM) [%] | inhibition of SARS-CoV-2 cytopathic effect (8.33 nM) [%] | inhibition of SARS-CoV-2 cytopathic effect (100 nM) [%] | inhibition of SARS-CoV-2 cytopathic effect (833.33 nM) [%] | inhibition of SARS-CoV-2 cytopathic effect (10000 nM)
1 | O[C@H]1CC[C@H](Nc2ncc3nc(Nc4c(F)cc(F)cc4F)n([C@H]4CCOC4)c3n2)CC1 | 1.66 | 2.79 | 0.98 | -0.04 | -3.68%
2 | O=S(=O)(/N=C/c1c(O)ccc2ccccc12)c1cccs1 | 1.63 | 2.5 | 1.59 | 1.88 | 0.08%
3 | Cc1ccc(S(=O)(=O)/C=C/C#N)cc1 | 0.18 | -2.24 | 0.01 | 4.59 | 18.8% (active)
4 | CN1CCC(Nc2ncc3ncnc(Nc4ccc(F)c(Cl)c4)c3n2)CC1 | 0.68 | 1.23 | -4.55 | -7.55 | -2.79%
5 | O=C1C[C@@H](c2ccc(O)cc2)Oc2cc(O)cc(O)c21 [naringenin] | -1.9 | 0.02 | -0.05 | 0.5 | 0.31%
6 | O=c1oc2cc(O)ccc2s1 [tioxolone] | 1.22 | -2.55 | -0.43 | -1.44 | -1.5%
7 | C[C@H](CCC(=O)O)[C@H]1CC[C@H]2[C@@H]3[C@H](O)C[C@@H]4C[C@H](O)CC[C@]4(C)[C@H]3C[C@H](O)[C@]12C [cholic-acid] | -0.3 | 0.75 | 0.02 | -0.84 | 0.54%
8 | Cc1ccc2c(-c3ccccc3)nc(=O)n(C(C)C)c2c1 [proquazone] | 0.68 | 0.21 | -1.31 | -2.03 | -0.55%
9 | NC(=O)c1cn(Cc2c(F)cccc2F)nn1 [rufinamide] | 2.25 | 1 | 2.89 | 1.75 | 3.51%
10 | Clc1ccc(C(Cn2ccnc2)OCc2csc3c(Cl)cccc23)c(Cl)c1 (stereo not given) [sertaconazole] | 0.24 | 1.06 | -0.32 | 1.68 | -2.97%
11 | Nc1nnc(Sc2ncc([N+](=O)[O-])s2)s1 | 3.57 | -1.18 | -0.27 | -2.43 | -20.9%
12 | O=C(NCc1ccc2c(c1)OCO2)c1c(Cl)cccc1Cl [alda-1] | -2.37 | 0.82 | -2.66 | -5.92 | -3.23%
13 | C[C@](N)(Cc1ccc(O)cc1)C(=O)O [metirosine] | 2.52 | 2.13 | 7.36 | 2.34 | 2.26%
14 | NC(=O)N1C(=O)/C(=C(\O)c2cccs2)c2cc(Cl)ccc21 [tenidap] | 1.19 | 1.1 | 0.33 | 1.99 | -5.52%
15 | CN(C)C(=O)Oc1ccc[n+](C)c1 [mestinon] | 4.06 | -0.26 | 0.13 | -2.1 | -1.86%
16 | Cc1cc(/C=C2\SC(=O)N(c3ccccc3)C2=O)c(C)n1-c1cccnc1 | 2.97 | -0.28 | 1.31 | 1.52 | 2.29%
17 | Cc1nc2ccc(Oc3ccc(F)cc3)cc2c(=O)n1C[C@H]1CCCN(C(C)C)C1 | 0.11 | 0.49 | 1.67 | 0.07 | -5.71%
18 | O=C(O)CCC(=O)O [succinic-acid] | -0.06 | -1.83 | -1.13 | -0.66 | 2.3%
19 | O=C(NC(Cc1cc(=O)[nH]c2ccccc12)C(=O)O)c1ccc(Cl)cc1 (stereo not given) [rebamipide] | -0.87 | 2.6 | 4.52 | 2.91 | 1.77%
20 | O=C1CN=C(c2cccc(Br)c2)c2oc3ccccc3c2N1 | -2.75 | -1.3 | -1.9 | 0.38 | 0.75%
21 | Cn1cc(C2=C(c3cn(C4CCN(Cc5ccccn5)CC4)c4ccccc34)C(=O)NC2=O)c2ccccc21 [enzastaurin] | 0.18 | 1.89 | 1.4 | 1.31 | 3.94%

Row | SMILES | inhibition of SARS-CoV-2 cytopathic effect (1 nM) [%] | inhibition of SARS-CoV-2 cytopathic effect (8.33 nM) [%] | inhibition of SARS-CoV-2 cytopathic effect (100 nM) [%] | inhibition of SARS-CoV-2 cytopathic effect (833.33 nM) [%] | inhibition of SARS-CoV-2 cytopathic effect (10000 nM)
22 | CC(C)NC[C@@H](O)COc1ccccc1-n1cccc1 (racemic) [isamoltane] | 1.05 | -0.83 | 1.76 | 1.65 | -0.73%
23 | Cc1csc(S(=O)(=O)N(CC(C)C)c2cc3c(cc2OCc2ccc(C(=O)O)cc2)CCC3)n1 | -2.46 | -1.9 | 3.16 | 2.51 | 2.78%
24 | Cc1cccc(C)c1NC(=O)c1ccccc1C(=O)O [ftaxilide] | -0.49 | 0.92 | -1.2 | 0.63 | 1.39%
25 | CCCc1cc(C(N)=S)ccn1 [protionamide] | -1.61 | 2.36 | 1.7 | 3.81 | -1.88%
26 | CN1C(=O)N(c2cc(Cl)cc(Cl)c2)C(=O)[C@]12CN(c1ccc(C(=O)O)cn1)C[C@H]2c1ccc(C#N)cc1 | 1.7 | 0.43 | 1.42 | 1.84 | 1.57%
27 | COc1ccc(-n2nc(CCC(=O)N(C)O)cc2-c2ccc(Cl)cc2)cc1 [tepoxalin] | 0.7 | -1.58 | 0.1 | 1.81 | -0.4%
28 | CN(C)CCOC(C)(c1ccccc1)c1ccccn1 (stereo not given) [doxylamine] | -1.38 | -0.13 | -1.73 | 1.53 | 1.43%
29 | CNC(=O)c1c(C)oc2cc(Oc3ncnc4cc(OC)c(OC)cc34)ccc12 [fruquintinib] | 2.39 | -2.79 | -1.12 | -3.32 | -0.11%
30 | Cn1ncnc1COc1nn2c(-c3cc(F)ccc3F)nnc2cc1C(C)(C)C | 3.33 | 3.4 | 3.15 | 1.53 | 0.81%
31 | CCNC(=O)CCC/C=C\C[C@@H]1[C@@H](/C=C/[C@@H](O)CCc2ccccc2)[C@H](O)C[C@@H]1O [bimatoprost] | -2.31 | -0.42 | -0.15 | -0.88 | 3.04%
32 | C[C@]12Cc3c[nH]nc3C[C@@H]1CC[C@@H]1[C@@H]2CC[C@@]2(C)[C@H]1CC[C@]2(C)O [stanozolol] | -3.58 | -5.17 | -4.66 | -3.19 | -5.61%
33 | O=S(=O)(O)c1ccc(O)cc1 [4-phenolsulfonic-acid] | -2.47 | 0.25 | 0.79 | -2.18 | -0.48%
34 | CCS(=O)(=O)c1ccc2oc(-c3ccc4ccccc4c3)nc2c1 [ezutromid] | 3.38 | 0.67 | -1.92 | 2.64 | 1.18%
35 | COc1cc2c(cc1OC)CN(CCc1ccc(NC(=O)c3cc(OC)c(OC)cc3NC(=O)c3cnc4ccccc4c3)cc1)CC2 [tariquidar] | 1.54 | -1.28 | 2.75 | 1.99 | -0.52%
36 | COc1cc(F)c(C(C)C)cc1-c1ccc(C(F)(F)F)cc1CN1C(=O)O[C@H](c2cc(C(F)(F)F)cc(C(F)(F)F)c2)[C@@H]1C [anacetrapib] | 0.72 | 0.48 | -1.02 | -2.52 | 2.39%
37 | Cc1ncc(CO)c(CO)c1O [pyridoxine] | -15.8 | -9.76 | -7.58 | -12.7 | -14.1%
38 | CC(C)[C@@H](C(=O)Nc1nccs1)c1ccc(Cl)cc1 | 0.5 | 0.66 | 1.05 | 1.87 | 1.55%
39 | CCc1ccc(C(=O)C(C)CN2CCCCC2)cc1 (stereo not given) [eperisone] | 0.14 | 2.24 | 3.36 | 4.7 | 2.77%
40 | CC(=O)NS(=O)(=O)c1ccc(N)cc1 [sulfacetamide] | 0.35 | 2.07 | 1.95 | 2.14 | 0.21%
41 | CC(=O)OCC1=C(C(=O)O)N2C(=O)[C@@H](N)[C@H]2SC1 [7-aminocephalosporanic-acid] | -5.97 | -2.34 | -5.2 | -0.34 | 3.59%
